Pf growth 96h – inhibits malaria parasite growth, 96 h. P. falciparum luciferase reporter growth, 96 h. Potency, µM (titrated, usually from 28.7 µM), inactives show top-dose activity change, negative = inhibition, usual class: inhibitors. 6.9% of 320,000 active; also: potency is read from the fitted curve at half-maximal effect; % is scaled to controls: 0 for no effect and ±100 for the full control effect
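Infected RBCs, 2% Hct / 0.05% parasitemia final; luciferase-reporter P. falciparum; cpd 96 h, 37 C, 5% CO2; luciferase detection reagent; luminescence.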
HCMV antiviral – inhibitors of human cytomegalovirus; HFF cells, HCMV-luciferase reporter, 72 h; hits give low values; activity change, negative = inhibition, % at 57.5 µM; 4.5% of 410,000 active; AID 1259415; in the data active = activity change below about -60%; inconclusive = no clear call, values can overlap the other calls; inactive = above about -39%; also: % is scaled to controls: 0 for no effect and ±100 for the full control effect
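Two-dose cell screen: HFF monolayers treated with compounds and infected with luciferase-expressing HCMV at 1 PFU/cell, 72 h at 37C, then lysed for luciferase measurement.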
Shiga inhibitor – Shiga toxin inhibition; Vero cells, Shiga toxin protein synthesis inhibition reporter; inhibition, % at 38.7 µM; 9.2% of 290,000 active; AID 2315; in the data active = inhibition mostly above about 28%, no sharp cut-off; inactive = mostly below about 43%; also: 0% is about no effect
HCV inhibitor – blocks hepatitis C virus. Huh7.5.1 HCVcc-Cre infection, luciferase reporter, 44 h. Potency, µM (doses to about 41.8 µM), for the others: at the highest dose activity change, negative = inhibition, hits mostly inhibitors. 3.4% of 340,000 active; also: potency is read from the fitted curve at half-maximal effect; % is scaled to controls: 0 for no effect and ±100 for the full control effect
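Cells (1,000/well) were plated 4 h before compound, then infected with HCVcc-Cre virus (~0.5 moi). After 44 h further culture, infection was read as luciferase luminescence following a 15 min substrate incubation at room temperature.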
Pf growth 48h – inhibits P. falciparum growth in the first generation, 48 h | P. falciparum luciferase growth in erythrocytes, 48 h | Potency, µM (doses to about 28.7 µM), without a hit: top-dose activity change, negative = inhibition, usual class: inhibitors | 5.9% of 310,000 active; also: potency is read from the fitted curve at half-maximal effect; % is scaled to controls: 0 for no effect and ±100 for the full control effect
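Luciferase-expressing parasites in RBCs, 2% Hct / 0.1% parasitemia final; RPMI 1640 + 0.5% Albumax; 37 C, 5% CO2, one generation; luminescence read-out, lower signal = inhibition.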
CHX counter – counter-screen for Shiga toxin inhibitors: cycloheximide protein synthesis inhibition; cell reporter, cycloheximide protein synthesis inhibition counterscreen; max response, %; 12% of 300,000 active; AID 2314; in the data active = max response mostly above about 13%, no sharp cut-off; inactive = mostly below about 14%; also: read at 38.3 µM for the half of the compounds with a filed dose; 0% is about no effect
* = called active by the depositor; ? = inconclusive; nt = no result given; + = active, no number; [ ] = another dose, or the depositor's remark. The list is not random: actives were taken first. Their share in the collection is about 21%. Unless noted, calls follow the shape of the dose curve; as a rule, active = well fitted inhibition curve with a large enough effect; inconclusive = small, poorly fitted or top-dose-only effect, or another doubt; inactive = no such curve, though single readings can be large or run the other way.

SMILES | Pf growth 96h | HCMV antiviral | Shiga inhibitor | HCV inhibitor | Pf growth 48h | CHX counter
COc1ccc(OCC(=O)N/N=C(\C)CC(=O)Nc2ccc(NC(C)=O)cc2)cc1 | ? | -35 | 14 | 13% | 38% | 9
CCc1cccc(NC(=O)CCNS(=O)(=O)c2ccc3c(c2)CCN3C(C)=O)c1 | nt | -4 | nt | nt | nt | nt
COc1ccccc1N1CC(C(=O)Nc2ccccc2N2CCCC2)CC1=O (stereo not drawn) | 15% | -21 | nt | ? | 26% | nt
NC(=O)CSc1nc2c(sc3ccccc32)c(=O)n1CCCC(=O)NCC1CCCO1 (stereo not drawn) | ? | -22 | -6 | 12% | ? | -1
Cc1ccc2nc3c(cc(C(=O)NC4CCS(=O)(=O)C4)n3Cc3ccccc3)c(=O)n2c1 (stereo not drawn) | 9% | 0 | -5 | ? | -5% | 1
COC(=O)c1ccc(C(=O)N(Cc2ccccc2)c2ccccc2)cc1 | -22% | 21 | -7 | ? | ? | -2
CN(C)CCCN(C(=O)c1ccc(S(=O)(=O)N2CCCCCC2)cc1)c1nc2cc3c(cc2s1)OCO3 | nt | 9 | nt | nt | nt | nt
C#CCOn1c(-n2nc(C)cc2C)nc2ccccc2c1=O | ? | 26 | 24 | 23% | 3% | 4
CC(=O)Nc1ccc(S(=O)(=O)NC2CCCCCC2)cc1 | -10% | -17 | -5 | -6% | 1% | -2
Cc1ccc(CNC(=O)C(c2ccccc2)c2ccccc2)cc1 | -20% | 23 | -7 | -1% | -19% | -4
CCOc1cccc(OCCCCn2ccnc2)c1 | -9% | -8 | 3 | ? | 12µM* | -1
c1ccc(COc2ccc(OCCN3CCCCC3)cc2)cc1 | ? | -14 | 47* | -5% | 44% | 87*
Cc1ccc(OCC(=O)Nc2ccc3nc(SCC(=O)N4CCCC4)sc3c2)cc1C | nt | -16 | nt | nt | nt | nt
O=C(Nc1ccncc1)Nc1ccc(F)cc1F | 35% | 17 | 54* | 10% | 9.3µM* | 27*
CC(C)CCN1CCN=C1Nc1ccccc1 | 59% | -4 | 10 | 8% | 15% | -2
COc1ccc(CCNC(=O)c2ccc3nc[nH]c3c2)cc1 | 27% | 2 | -24 | -2% | 4% | -3
COc1ccccc1Nc1ncnc2ccccc12 | 9% | 26 | 35 | -20% | 40% | 17*
O=C(Nc1ccccc1F)c1coc(=O)c(Br)c1 | 1% | -7 | + | 31% | -9% | 51*
COc1ccc(CNC(=O)CN2C(=O)NC3(CCCCCC3)C2=O)cc1OC | 0% | -31 | -16 | -4% | 0% | 1
Cc1nn(-c2ccccc2)c(Cl)c1/C=N/NC(=O)OC(C)(C)C | ? | 4 | 71* | -19% | -3% | 38*
Cc1ccc(Cc2c(-c3cccc(Cl)c3)nc3ccc(Cl)cn23)cc1 | nt | 16 | nt | nt | nt | nt
Cc1cnc(C(=O)Nc2ccc(OC(F)(F)F)cc2)cn1 | ? | 99 | 48* | -9% | 107% | 27*
Cc1ccc(-n2nc3c(N4CCC(C(=O)N(C)Cc5ccccc5)CC4)nnc(C)c3c2C)cc1 | nt | -5 | nt | nt | nt | nt
Cn1c(=O)c2c(ncn2CC(=O)N2CCN(C(=O)c3ccco3)CC2)n(C)c1=O | 2% | 11 | 5 | 15% | -10% | -2
Cc1ccc(N(CC(=O)NCCc2ccc(F)cc2)S(=O)(=O)c2ccc(Cl)c([N+](=O)[O-])c2)c(C)c1 | ? | -1 | -10 | 10µM* | ? | -8
C=CCc1c(C)nc2nc(SCC(=O)Nc3ccccc3CC)nn2c1C | nt | -29 | nt | nt | nt | nt
CCOC(=O)C1CCN(C(=O)Cn2c(=O)oc3cc(S(=O)(=O)N4CCC(C)CC4)ccc32)CC1 | nt | 16 | nt | nt | nt | nt
O=C(CN1CCN(C(=O)N2CCOCC2)CC1)Nc1ccc(Br)cc1 | ? | -8 | -8 | 3% | 21% | -4
COc1ccc(C2=NNC(c3cccnc3)=Nc3ccc(OC)cc32)cc1 | 10% | -30 | -11 | 7% | -8% | 3
COc1ccc(-n2c(N)c(C#N)c3ccc([N+](=O)[O-])cc3c2=O)cc1 | 59% | 8 | + | 0% | 63% | 21

Compound activity (PubChem)
